Inhibition data for 60 molecules are collected here from PubChem BioAssay AID1376 (SRMLSC, 2008).

Out of some 220,000 compounds screened, about 530 (0.24%) were called active. No stated cut-off is given here; in the data, active means inhibition above about 13%; inconclusive means no clear call, values can overlap the other calls; inactive means below that. The full list was thinned out, with actives kept by preference. Results with a measured potency or affinity are listed apart.

Usually inhibition stands for the change of the read-out against control, counted positive when it falls.

The target of this test is Bifunctional protein GlmU (Mycobacterium tuberculosis (strain ATCC 25618 / H37Rv)) (UniProt P9WMN3). As to the kind of experiment: inhibition of mycobacterial GlmU enzyme – biochemical, glucosamine-1-phosphate acetyltransferase (AID 1376).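 Further: 0% = complete reaction with vehicle and 100% = reaction without substrate.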 To be noted: M. tuberculosis GlmU acetyltransferase enzyme assay; active compounds read high;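 tested at 30 µM in the primary screen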.
Chain of Bifunctional protein GlmU (Mycobacterium tuberculosis (strain ATCC 25618 / H37Rv)) (P9WMN3 whole entry, looked up): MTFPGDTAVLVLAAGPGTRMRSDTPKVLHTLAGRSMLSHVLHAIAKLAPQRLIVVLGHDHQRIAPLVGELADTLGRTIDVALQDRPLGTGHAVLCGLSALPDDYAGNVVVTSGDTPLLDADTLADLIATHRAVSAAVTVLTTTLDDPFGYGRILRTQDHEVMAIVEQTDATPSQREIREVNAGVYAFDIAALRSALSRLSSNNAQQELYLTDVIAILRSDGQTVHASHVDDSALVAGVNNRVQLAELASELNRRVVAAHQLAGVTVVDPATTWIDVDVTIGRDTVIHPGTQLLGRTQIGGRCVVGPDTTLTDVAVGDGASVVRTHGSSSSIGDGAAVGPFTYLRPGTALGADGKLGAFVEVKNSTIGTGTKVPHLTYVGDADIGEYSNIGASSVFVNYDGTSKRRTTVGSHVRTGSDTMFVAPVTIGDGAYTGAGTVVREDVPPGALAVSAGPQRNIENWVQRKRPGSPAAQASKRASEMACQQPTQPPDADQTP
In the case of `CC(C)(C)c1ccc(/C=N/Nc2cccc(C(=O)O)c2)cc1`, the inhibition is -6.54% (inactive).

With `Cc1ccc(-n2c(COc3cccc(C)c3)n[nH]c2=S)cc1`, the inhibition is 1.39% (inactive).

On to `COc1cc(/C=C2\SC(=Nc3ccc(O)cc3)NC2=O)cc(OC)c1OC`, for which the inhibition was -1.9% (inactive).

In the case of `C/C(=N\NC(=O)c1cccc(Cl)c1)c1cccc(NC(=O)c2ccco2)c1`, the inhibition was 4.79% (inactive).

For `CCC(=O)Nc1sc(C(=O)Nc2ccccc2OC)c(C)c1C(=O)OC`, the inhibition was 7.34% (inactive).

Turning to `COc1cccc(N2CCN(C(=O)NC3CCCCC3)CC2)c1`, the inhibition was -5.07% (inactive).

Take `CCCS(=O)(=O)Nc1cccc(-c2nc3cccnc3s2)c1`: the inhibition is 3.55% (inactive).

For the molecule `O=C(NC12CC3CC(CC(C3)C1)C2)c1cncc(O)c1`, the inhibition was 14.9% (active).

For the molecule `C#CCNC(=O)C1CCN(c2cc(C)nc(-c3ccccc3)n2)CC1`, the inhibition is -1.53% (inactive).

Turning to `O=C1C(Cl)=C(Nc2ccc(F)cc2)C(=O)N1CCc1ccccc1`, the inhibition is -4.15% (inactive).

Regarding `C=CCN(CC=C)Cc1c(O)ccc2c1oc(=O)c1ccccc12`, the inhibition was -2.23% (inactive).

`Oc1c(C(c2ccccc2Cl)N2CCCC2)ccc2cccnc12` (stereo not given): the inhibition is -1.53% (inactive).

Regarding `Cc1cc(C(=O)O)ccc1-c1ccc(/C=C2\NC(=O)N(Cc3ccc(F)cc3)C2=O)o1`, the inhibition is 13.9% (active).

Regarding `CCCCN(C)CCC(=O)Nc1ccc(F)c(F)c1`, the inhibition is 0.07% (inactive).

For the molecule `COc1ccc(/C=N/n2c(-c3ccco3)nc3ccccc3c2=O)cc1`, the inhibition was -1.21% (inactive).

For the molecule `CCn1c(SCC(=O)N/N=C/C=C/c2ccco2)nc2ccccc21`, the inhibition was -1.16% (inactive).

With `Cc1cc(/C=C2\SC(=S)NC2=O)c(C)n1C`, the inhibition is 5.92% (inactive).

Consider `COc1ccc(C/C(C)=N/NC(=S)Nc2ccccc2F)cc1`, for which the inhibition was -0.55% (inactive).

On to `O=C(CC1C(=O)N(c2ccccc2)C(=O)N1Cc1ccco1)Nc1ccccc1` (stereo not given), for which the inhibition is 0.18% (inactive).

On to `Cc1cc(OCCCC(=O)NC2=NCCS2)ccc1Cl`, for which the inhibition was -5.02% (inactive).

As to `CC(C)(C)c1csc(SCC(=O)Nc2ccc(Cl)cn2)n1`, the inhibition was 5.51% (inactive).

In the case of `Cc1ccc(/C=C2\SC(=S)N(Cc3ccccc3)C2=O)o1`, the inhibition is -1.65% (inactive).

As for `O=C1NC(CCc2ccccc2)C(=O)N1Cc1ccccc1Cl` (stereo not given), the inhibition is -2.29% (inactive).

As for `COc1cccc(C(=O)Nc2cc(C(F)(F)F)ccc2Cl)c1`, the inhibition was -5.67% (inactive).

As to `CCc1nc(SCC(=O)N2CC(=O)Nc3ccccc32)c2c(C)c(C)sc2n1`, the inhibition is 14.6% (active).

For `O=C(O)C1CCCCC1C(=O)Nc1ccccc1F` (stereo not given), the inhibition is 13.6% (active).

For `O=C1OC(c2cccs2)=N/C1=C/c1ccc(-c2cccc(C(=O)O)c2)o1`, the inhibition is 18.7% (active).

Take `O=C(O)/C=C/C(=O)Nc1ccc2nccnc2c1`: the inhibition is 0.78% (inactive).

Regarding `CNc1ccc(Br)cc(C(=O)/C=C/c2cccc(Cl)c2Cl)c1=O`, the inhibition is 13% (active).

Take `Cc1ccc(N2C(=O)c3ccccc3C2C(=O)c2ccc(O)cc2O)cc1` (stereo not given): the inhibition is 13.2% (active).

Take `Cc1ccc(OCC(=O)N2CCOCC2)c([N+](=O)[O-])n1`: the inhibition was -0.37% (inactive).

On to `O=C(Nc1cccc(C(F)(F)F)c1)c1ccco1`, for which the inhibition was -3.67% (inactive).

Consider `NC(=O)c1c(NC(NC(=O)c2ccco2)C(=O)c2ccc(Cl)cc2)sc2c1CCCC2` (stereo not given), for which the inhibition was 2% (inactive).

Turning to `C#CCn1c(-c2ccccc2)ccc(C#N)c1=O`, the inhibition was 1.35% (inactive).

As for `Cc1ccc2c(c1)C(c1ccccc1)C(=O)O2` (stereo not given), the inhibition is 2.36% (inactive).

`O=C(CN(CC1CCCO1)S(=O)(=O)c1ccc(S(=O)(=O)NCC2CCCO2)cc1)Nc1ccccc1` (stereo not given): the inhibition was 5.97% (inactive).

`CC12CCC(c3nnc(SCc4ccc(Cl)cc4)nc31)C2(C)C` (stereo not given): the inhibition was 7.21% (inactive).

As to `Cc1ccccc1/C=C1\SC(=S)N(/N=C/c2cc([N+](=O)[O-])ccc2O)C1=O`, the inhibition is -0.74% (inactive).

Consider `COc1ccc(C(=O)CSc2nnc(-c3ccco3)c(-c3ccco3)n2)cc1`, for which the inhibition was 12.8% (active).

With `O=C1CC(NCc2ccccc2)C(=O)N1c1ccc(F)cc1` (stereo not given), the inhibition is -3.58% (inactive).

Consider `COC(=O)N/N=C(\C)c1ccc(OC(F)F)cc1OC(F)F`, for which the inhibition was 6.36% (inactive).

Regarding `O=C(O)C(Cc1ccccc1)N1C(=O)/C(=C/c2cccc3ccccc23)SC1=S` (stereo not given), the inhibition was 3.53% (inactive).

Take `N#Cc1cc(N)ccc1-n1cccc1`: the inhibition was 13.7% (active).

On to `CN1C(=O)C(=Cc2ccc(Sc3ccccc3)o2)C(=O)N(C)C1=O`, for which the inhibition was -2.7% (inactive).

For the molecule `CC(=O)N1C(Nc2ccc(Cl)cc2)CCN1c1ccccc1` (stereo not given), the inhibition was 13.2% (active).

Turning to `Cc1ccc(OCc2ccc(C(=O)Nc3nc4ccccc4n3Cc3ccccc3)o2)c([N+](=O)[O-])c1`, the inhibition was -4.38% (inactive).

On to `O=C(CN1CCC(NC(=O)Cc2ccccc2)CC1)Nc1cccc2ccccc12`, for which the inhibition is 4.11% (inactive).

Turning to `CN1CCN(C(=S)NC(=O)c2ccc(C(C)(C)C)cc2)CC1`, the inhibition is 0.68% (inactive).

`CCOC(=O)CSC1=C(C#N)C(c2ccccc2OCC)C(C(=O)OCC)C(=O)N1` (stereo not given): the inhibition is 13.2% (active).

Turning to `COCc1cc(C)nc(SCC(=O)Nc2cccc(C)c2C)c1C#N`, the inhibition is 3.01% (inactive).

`Cc1ccc(C(OCCN(C)C)c2cccc(C(F)(F)F)c2)cc1` (stereo not given): the inhibition was 2% (inactive).

With `Cc1ccc2cc(CN(CCCN3CCOCC3)C(c3nnnn3Cc3ccco3)C(C)C)c(=O)[nH]c2c1C` (stereo not given), the inhibition is -1.48% (inactive).

`COc1cccc(C2=NN(C(=O)c3ccco3)C(O)(C(F)(F)F)C2)c1` (stereo not given): the inhibition was 3.28% (inactive).

With `O=c1oc2ccccc2c(Nc2cccc(O)c2)c1[N+](=O)[O-]`, the inhibition is 1.89% (inactive).

Consider `CCC1=NN2C(=N)/C(=C\c3ccc(SCc4ccco4)o3)C(=O)N=C2S1`, for which the inhibition is 4.74% (inactive).

In the case of `Cc1ccc(C)c(/C(O)=C2\C(=O)C(=O)N(CCCn3ccnc3)C2c2ccncc2)c1` (stereo not given), the inhibition is -3.1% (inactive).

Regarding `O=C1N=c2ccccc2=C1c1sc(Nc2ccc(O)cc2)nc1O`, the inhibition is 6.45% (inactive).

`CCOC(=O)CSc1nc2ccccc2c(=O)n1CC1CCCC1`: the inhibition is -1.38% (inactive).

On to `Cc1ccccc1NC(=S)N(CCN(C)C)C(C)c1ccco1` (stereo not given), for which the inhibition is -1.1% (inactive).

On to `CC[N+](CC)(CC)CCCOC(=O)C(O)(c1ccccc1)C1CCCCC1` (stereo not given), for which the inhibition is -1.3% (inactive).
